# For some assays here: Results with a measured potency or affinity are listed apart.
# What was measured:
# Set-up in all cases: scale not given: direction of the effect not stated beside the values
# [1] = target: Protein translocase subunit SecA (Escherichia coli (strain K12)) (UniProt P10408); experiment: Assay to Identify E. coli SecA ATPase Inhibitors; format: functional; details: 30 µM
# [2] = target: T1, Ubiquitin-activating enzyme e1, putative (Leishmania donovani (strain BPK282A1)) (UniProt E9BSI1); experiment: Leishmania donovani Ubiquitin Activating Enzyme (LdE1); format: functional; details: 30 µM
# T1 sequence (whole entry): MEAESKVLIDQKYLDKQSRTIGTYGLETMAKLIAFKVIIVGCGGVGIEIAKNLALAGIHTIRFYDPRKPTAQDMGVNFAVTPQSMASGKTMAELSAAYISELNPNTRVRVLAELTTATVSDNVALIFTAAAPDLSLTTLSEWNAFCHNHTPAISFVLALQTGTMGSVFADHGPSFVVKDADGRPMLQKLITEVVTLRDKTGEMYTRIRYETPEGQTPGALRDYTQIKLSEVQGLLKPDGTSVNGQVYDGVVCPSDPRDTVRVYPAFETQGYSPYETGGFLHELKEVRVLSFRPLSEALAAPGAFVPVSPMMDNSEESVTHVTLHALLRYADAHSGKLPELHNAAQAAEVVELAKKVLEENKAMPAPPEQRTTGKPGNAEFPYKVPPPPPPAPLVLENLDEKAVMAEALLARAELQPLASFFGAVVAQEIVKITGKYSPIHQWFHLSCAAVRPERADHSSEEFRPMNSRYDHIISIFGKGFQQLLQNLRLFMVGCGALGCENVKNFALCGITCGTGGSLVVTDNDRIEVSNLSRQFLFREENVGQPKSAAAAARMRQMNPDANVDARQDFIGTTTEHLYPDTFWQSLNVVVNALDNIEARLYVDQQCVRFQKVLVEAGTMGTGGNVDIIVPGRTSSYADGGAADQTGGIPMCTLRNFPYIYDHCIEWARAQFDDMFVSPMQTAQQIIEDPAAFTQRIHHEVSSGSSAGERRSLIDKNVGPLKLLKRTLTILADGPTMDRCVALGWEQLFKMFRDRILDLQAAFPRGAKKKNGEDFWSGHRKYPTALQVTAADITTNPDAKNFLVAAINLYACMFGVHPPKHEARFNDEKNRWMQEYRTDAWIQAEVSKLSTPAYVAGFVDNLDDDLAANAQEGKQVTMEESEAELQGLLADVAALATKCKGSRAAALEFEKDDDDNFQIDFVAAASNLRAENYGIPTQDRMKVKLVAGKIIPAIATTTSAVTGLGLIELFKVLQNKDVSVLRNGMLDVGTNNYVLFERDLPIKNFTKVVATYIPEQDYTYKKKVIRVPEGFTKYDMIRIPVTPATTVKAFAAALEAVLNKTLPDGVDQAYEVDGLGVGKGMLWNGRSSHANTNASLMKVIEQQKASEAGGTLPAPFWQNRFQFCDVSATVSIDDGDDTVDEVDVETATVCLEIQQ
# [3] = target: AMP-activated protein kinase, AMPK (Homo sapiens) (UniProt P54646+O43741+P54619+Q9UGJ0+Q9Y478+Q13131+Q9UGI9); experiment: AMP-dependent Kinase enzyme assay. An in vitro enzyme assay that detects ADP turnover that is directly proportional to AMPK activity. This uses naive AMPK that is activated during the assay with MK-8722; format: functional; details: 30 µM
# [4] = target: Sialic acid-binding Ig-like lectin 9 (Homo sapiens) (UniProt Q9Y336); experiment: Hs-Siglec9 ALPHAscreen SOP 20170721; details: 10 µM
# Sequence of Sialic acid-binding Ig-like lectin 9 (Homo sapiens) (Q9Y336 whole entry): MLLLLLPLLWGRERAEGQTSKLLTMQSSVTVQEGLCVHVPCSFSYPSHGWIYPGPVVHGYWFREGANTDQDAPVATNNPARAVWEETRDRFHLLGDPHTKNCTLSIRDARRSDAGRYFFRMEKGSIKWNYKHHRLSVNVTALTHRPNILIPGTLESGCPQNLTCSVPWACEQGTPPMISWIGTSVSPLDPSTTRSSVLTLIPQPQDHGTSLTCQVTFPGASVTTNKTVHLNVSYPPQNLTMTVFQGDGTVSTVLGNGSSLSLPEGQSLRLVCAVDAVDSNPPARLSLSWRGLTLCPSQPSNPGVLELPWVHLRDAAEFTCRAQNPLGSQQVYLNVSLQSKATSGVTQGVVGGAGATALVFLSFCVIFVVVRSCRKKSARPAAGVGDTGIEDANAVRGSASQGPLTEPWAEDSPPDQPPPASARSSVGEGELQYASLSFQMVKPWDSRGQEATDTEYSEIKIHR
# Trypanosoma cruzi = experiment: Trypanosoma cruzi phosphomannomutase and mannose-1-phosphate guanylyltransferase assay; format: functional; details: 10 µM
# [5] = target: T2, Arginase-2, mitochondrial (Homo sapiens) (UniProt P78540); experiment: in vitro enzyme assay to detect the production of urea directly proportional to the activity of Arginase II; format: functional; details: 33.3 µM; note: in the data most compounds retested in dose-response had high values
# T2 sequence (whole entry): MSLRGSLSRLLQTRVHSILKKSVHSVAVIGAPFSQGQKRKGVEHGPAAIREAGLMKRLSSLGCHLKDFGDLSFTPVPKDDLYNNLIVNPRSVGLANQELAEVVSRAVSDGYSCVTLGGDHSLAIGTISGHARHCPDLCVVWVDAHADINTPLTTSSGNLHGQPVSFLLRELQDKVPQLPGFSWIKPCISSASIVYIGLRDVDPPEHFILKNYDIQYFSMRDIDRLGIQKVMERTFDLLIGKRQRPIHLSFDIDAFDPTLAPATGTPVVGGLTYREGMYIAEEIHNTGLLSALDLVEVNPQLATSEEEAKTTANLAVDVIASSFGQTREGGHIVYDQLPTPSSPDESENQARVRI
# [6] = target: T3, Proteasome subunit beta (Trypanosoma cruzi) (UniProt O96673); experiment: Trypanosoma cruzi proteasome chymotrypsin-like activity (TcProtChymo) assay.; note: in the data most compounds retested in dose-response had high values; format: functional; details: 9.37 µM
# T3 sequence (whole entry): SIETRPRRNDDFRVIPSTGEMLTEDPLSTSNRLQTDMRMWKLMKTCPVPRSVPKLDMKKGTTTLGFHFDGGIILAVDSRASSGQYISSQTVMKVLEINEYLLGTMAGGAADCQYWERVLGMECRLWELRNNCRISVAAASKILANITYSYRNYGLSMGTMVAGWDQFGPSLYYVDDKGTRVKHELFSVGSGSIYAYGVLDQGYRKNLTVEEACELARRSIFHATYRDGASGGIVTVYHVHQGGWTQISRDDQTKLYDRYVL
# Homo sapiens = species: Homo sapiens; experiment: To identify inhibition of the IFN signalling (Jak-Stat) pathway via expression of an eGFP reporter gene under the control of an IFN-stimulated response element (ISRE) containing MxA promoter.; format: functional; details: 30 µM
# [7] = target: T4, Tyrosyl-tRNA synthetase, putative (Trypanosoma cruzi (strain CL Brener)) (UniProt Q4DSP6); experiment: Trypanosoma cruzi tyrosyl tRNA synthetase (TcYRS) _High Tyrosine SOP; format: functional; details: 30 µM; note: in the data most compounds retested in dose-response had high values
# T4 sequence (whole entry): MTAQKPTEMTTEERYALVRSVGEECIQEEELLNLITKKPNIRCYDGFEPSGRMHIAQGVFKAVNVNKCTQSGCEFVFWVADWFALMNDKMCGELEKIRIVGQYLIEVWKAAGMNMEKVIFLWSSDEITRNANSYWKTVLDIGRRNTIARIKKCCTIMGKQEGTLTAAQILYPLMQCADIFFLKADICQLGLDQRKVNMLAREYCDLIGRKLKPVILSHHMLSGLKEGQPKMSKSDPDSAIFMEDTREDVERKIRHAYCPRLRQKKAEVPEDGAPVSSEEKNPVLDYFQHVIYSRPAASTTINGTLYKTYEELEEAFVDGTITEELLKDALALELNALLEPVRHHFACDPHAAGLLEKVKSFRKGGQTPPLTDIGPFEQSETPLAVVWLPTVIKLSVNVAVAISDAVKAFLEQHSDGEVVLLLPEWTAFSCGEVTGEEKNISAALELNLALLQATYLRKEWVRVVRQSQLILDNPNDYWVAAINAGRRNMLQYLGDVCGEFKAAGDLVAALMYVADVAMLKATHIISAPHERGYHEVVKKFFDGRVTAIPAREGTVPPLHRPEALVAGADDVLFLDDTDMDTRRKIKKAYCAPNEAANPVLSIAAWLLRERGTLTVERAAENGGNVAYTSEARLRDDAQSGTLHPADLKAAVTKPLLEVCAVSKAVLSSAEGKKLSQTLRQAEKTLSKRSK
# [8] = target: T4, Tyrosyl-tRNA synthetase, putative (Trypanosoma cruzi (strain CL Brener)); experiment: Trypanosoma cruzi tyrosyl tRNA synthetase (TcYRS) SOP; format: functional; details: 30 µM
# [9] = target: Chromo domain-containing protein 1 (Saccharomyces cerevisiae (strain ATCC 204508 / S288c) (Baker's yeast)) (UniProt P32657); experiment: ScCHD-1 Enzyme Inhibition Assay; format: functional; details: 30 µM; note: in the data most compounds retested in dose-response had high values
# Sequence of Chromo domain-containing protein 1 (Saccharomyces cerevisiae (strain ATCC 204508 / S288c) (Baker's yeast)) (P32657 whole entry, the tested form may be a part): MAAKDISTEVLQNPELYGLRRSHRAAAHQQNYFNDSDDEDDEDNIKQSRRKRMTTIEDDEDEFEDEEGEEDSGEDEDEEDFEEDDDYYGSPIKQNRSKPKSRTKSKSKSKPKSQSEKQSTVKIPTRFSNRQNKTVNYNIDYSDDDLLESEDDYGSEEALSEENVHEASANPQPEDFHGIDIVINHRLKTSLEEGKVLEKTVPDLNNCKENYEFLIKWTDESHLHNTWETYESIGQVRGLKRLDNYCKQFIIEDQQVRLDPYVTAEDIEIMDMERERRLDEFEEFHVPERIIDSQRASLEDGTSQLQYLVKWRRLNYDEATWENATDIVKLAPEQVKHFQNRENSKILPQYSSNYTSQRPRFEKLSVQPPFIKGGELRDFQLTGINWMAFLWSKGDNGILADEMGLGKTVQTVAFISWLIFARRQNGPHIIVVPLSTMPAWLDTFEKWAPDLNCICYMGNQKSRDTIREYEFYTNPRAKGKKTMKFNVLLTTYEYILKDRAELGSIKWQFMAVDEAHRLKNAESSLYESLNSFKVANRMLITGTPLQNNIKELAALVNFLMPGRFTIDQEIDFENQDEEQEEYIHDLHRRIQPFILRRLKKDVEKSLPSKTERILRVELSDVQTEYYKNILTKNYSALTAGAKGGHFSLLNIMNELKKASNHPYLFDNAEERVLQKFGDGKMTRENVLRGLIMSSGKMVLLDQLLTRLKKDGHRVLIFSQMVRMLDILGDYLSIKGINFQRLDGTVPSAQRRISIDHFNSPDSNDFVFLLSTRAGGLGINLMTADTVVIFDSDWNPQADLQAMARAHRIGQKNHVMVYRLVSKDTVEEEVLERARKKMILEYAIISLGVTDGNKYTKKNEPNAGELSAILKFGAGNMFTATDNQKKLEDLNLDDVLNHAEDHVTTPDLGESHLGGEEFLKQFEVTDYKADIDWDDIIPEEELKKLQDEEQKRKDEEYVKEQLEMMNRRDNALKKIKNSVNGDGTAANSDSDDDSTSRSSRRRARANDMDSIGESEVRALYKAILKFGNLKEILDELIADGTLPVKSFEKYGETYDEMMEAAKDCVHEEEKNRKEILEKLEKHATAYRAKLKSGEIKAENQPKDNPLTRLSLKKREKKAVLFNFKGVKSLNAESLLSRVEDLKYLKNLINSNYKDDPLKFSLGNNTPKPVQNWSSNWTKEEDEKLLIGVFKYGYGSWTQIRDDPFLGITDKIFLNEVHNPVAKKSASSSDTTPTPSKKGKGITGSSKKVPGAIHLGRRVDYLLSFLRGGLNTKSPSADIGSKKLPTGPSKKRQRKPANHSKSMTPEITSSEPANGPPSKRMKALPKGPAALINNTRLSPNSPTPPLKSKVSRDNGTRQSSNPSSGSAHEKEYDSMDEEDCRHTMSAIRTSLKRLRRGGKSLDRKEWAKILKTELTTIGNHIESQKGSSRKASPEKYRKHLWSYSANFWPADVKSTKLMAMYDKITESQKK
# Sequence of Protein translocase subunit SecA (Escherichia coli (strain K12)) (P10408 whole entry): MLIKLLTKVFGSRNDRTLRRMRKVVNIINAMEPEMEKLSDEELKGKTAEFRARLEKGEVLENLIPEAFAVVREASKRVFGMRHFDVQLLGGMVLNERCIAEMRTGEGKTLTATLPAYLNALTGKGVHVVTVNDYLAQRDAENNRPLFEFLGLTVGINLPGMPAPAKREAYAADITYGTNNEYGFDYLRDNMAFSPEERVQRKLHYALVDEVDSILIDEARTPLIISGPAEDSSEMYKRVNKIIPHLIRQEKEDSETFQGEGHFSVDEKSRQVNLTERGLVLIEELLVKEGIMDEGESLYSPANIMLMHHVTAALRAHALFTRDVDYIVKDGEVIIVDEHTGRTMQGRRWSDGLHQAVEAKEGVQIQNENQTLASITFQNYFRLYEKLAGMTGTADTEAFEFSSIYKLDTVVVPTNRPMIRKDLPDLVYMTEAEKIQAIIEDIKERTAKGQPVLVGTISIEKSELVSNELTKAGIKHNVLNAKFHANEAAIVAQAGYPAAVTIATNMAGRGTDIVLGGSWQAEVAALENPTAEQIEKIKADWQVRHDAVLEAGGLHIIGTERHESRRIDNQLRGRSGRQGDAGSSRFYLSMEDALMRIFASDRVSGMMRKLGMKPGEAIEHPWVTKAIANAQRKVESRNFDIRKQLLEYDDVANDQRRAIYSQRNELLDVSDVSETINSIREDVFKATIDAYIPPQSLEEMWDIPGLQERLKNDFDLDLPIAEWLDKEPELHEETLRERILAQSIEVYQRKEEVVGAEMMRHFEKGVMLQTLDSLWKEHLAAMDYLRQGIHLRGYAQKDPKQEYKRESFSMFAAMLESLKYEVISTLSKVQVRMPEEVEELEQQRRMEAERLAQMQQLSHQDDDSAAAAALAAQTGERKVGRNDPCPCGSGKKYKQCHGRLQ
SMILES,Percent Effect [1] [%],Percent Effect [2] [%],Percent Effect [3] [%],Percent Effect [4] [%],Percent Effect (Trypanosoma cruzi) [%],Percent Effect [5] [%],Percent Effect [6] [%],Percent Effect (Homo sapiens) [%],Percent Effect [7] [%],Percent Effect [8] [%],Percent Effect [9] [%]
O=C(NCc1cccnc1-n1cccn1)C1CC(=O)N(CC2CC2)C1 (configuration not stated),1.42,-2.6,12.9,-3.81,-3.43,7.37,2.99,18.6,-0.952,-2.35,-13.5
O=C(CN1CCCCC1Cn1cncn1)NCc1ccccn1 (configuration not stated),-0.608,2.53,-4.5,-1.76,-5,5.32,-6.31,11,4.43,3.8,-4.29
CN(Cc1ccccc1)CC1(O)CCCN(CC(C)(C)C)C1=O (configuration not stated),-2.06,6.94,-11.8,18.9,5.15,-1.77,1.4,-1.36,3.16,0,-0.279
CSC(C)(C)CNC(=O)NCCC1CCN(C)CC1,-2.34,2.67,-5.7,-5.29,0.487,-1.56,2.96,11.5,1.64,6.17,1.16
CCOc1ncccc1NC(=O)c1sccc1C,-2.31,-1.39,2.84,-14.7,-4.57,2.21,23.2,-6.94,4.21,7.69,4
Cc1cc(C)n(C2CCCN(C(=O)CCNS(C)(=O)=O)C2)n1 (configuration not stated),2.69,-6.33,-12.4,-1.59,-0.103,7.53,8.58,12.6,2.08,7.59,-22.7
CC(C)n1ccnc1C1CCN(Cc2ccc(Cl)s2)CC1,-4.43,7.79,1.43,13.8,7.96,6.9,6.99,9.49,8.6,16.1,-1.15
O=C(c1cccc(F)c1)N1CCN2C[C@H](OCc3cccnc3)C[C@H]2C1,-4.82,10.7,5.61,1.34,-3.15,6.29,10.7,8.83,3.19,14.1,-3.02
CC(=O)N1CCC(c2ccnc(Nc3cncnc3)n2)C1 (configuration not stated),-2.09,13.3,12.8,-1.51,-0.394,0.699,-0.793,8.94,7.45,14.1,-3.42
CN(Cc1ccc(OC(F)F)cc1)C(=O)CS(=O)(=O)c1ccc(Cl)cc1,-4.93,-2.7,-0.333,6.3,8.49,-1.91,0.345,3.29,-5.82,0,-1.75
c1csc(CN2Cc3nccn3CC(Cn3cncn3)C2)n1 (configuration not stated),1.97,2.74,0.961,63.8,-0.794,3.19,11.2,-1.52,4.17,13.6,-0.0341
COC[C@H]1CCC[C@]12CN(C(=O)NCc1ccccc1)CCO2,-5,20,-4.55,9.51,2.75,-7.22,13.5,2.52,3.17,10.3,-9.21
CCc1nc(CCNC(=O)Nc2ccc(C(=O)NC)cc2C)cs1,-9.57,0,-0.875,3.65,-3.8,-3.65,4.18,40.4,-2.73,-1.24,-1.65
Cc1noc(CCCC(=O)NC(C)c2cn(-c3ccccc3)nn2)n1 (configuration not stated),-1.64,0,3.68,6.5,6.58,1.15,6.35,-19.3,2.45,4.88,-6.39
CS(=O)(=O)N1CC[C@H]2[C@H](C[C@@H](Cn3cncn3)N2CC2CC2)C1,-6.68,10.4,9.89,7.05,-1.87,-4.14,7.16,-4,3.23,6.17,-0.097
O=C1CN(Cc2nnc(-c3ccc(Br)cc3)o2)CCN1,0.69,18.1,-9.97,2.35,2.04,-1.77,15.6,11.5,2.1,2.56,-3.39
COc1c(CNCCNC(=O)c2ccco2)c(C)nn1C,-4.26,2.7,-4.46,0.652,-1.39,-0.185,4.31,11.3,3.96,11,0.206
CCN1CCCn2c(nc(CNC(=O)c3ccsc3)cc2=O)C1,-4.67,13.5,7.54,3.9,-0.0978,9.24,13.1,-1.85,3.24,17.9,-0.449
CCN1CC2(CC1=O)CN(Cc1cnn(C)c1)CCN(C(C)=O)C2 (configuration not stated),-7.25,8.11,4.66,-2.12,-2.34,-3.33,10.4,-2.64,5.94,8.54,2.03
Cn1ncc2c(=O)[nH]c(CN3CCCC3c3cccs3)nc21 (configuration not stated),-2.36,20.2,-1.76,-3.9,-5.38,1.14,5.32,15.9,7.39,11.4,-5.13
CC(OCC(F)(F)F)C(=O)N1CCCCC1 (configuration not stated),-5.31,0,-0.316,-2.51,-0.783,-2.27,-1.77,19.4,1.07,2.5,0.868
O=C(c1cscn1)N1CCC2(CCN(Cc3cccs3)CC2)C1,-5.71,8.11,6.09,-2.27,0.489,2.23,19,9.36,1.08,15.4,0.482

# — ChEMBL document CHEMBL3988442, “University of Dundee, Small-Polar-MMV Screening Library” (2021)
